Source: PMC7862700, “An all-to-all approach to the identification of sequence-specific readers for epigenetic DNA modifications on cytosine”

Legend:
Experiment in all cases: DAPPL (digital affinity profiling via proximity ligation, sequencing); 10 mM Tris-HCl pH 7.5, 50 mM NaCl, 1 mM DTT, 4% glycerol, room temperature, 30 min; GST-TFs on glutathione beads, 16-mer random dsDNA library, 0.1% formaldehyde crosslink after washing; high values mean tight binding
Details in all cases: protein: recombinant; tags: N-terminal GST; dsDNA, one strand shown
FLI1 = molecular target: T1, FLI1 (Homo sapiens, UniProt Q01543 1-452)
T1 sequence: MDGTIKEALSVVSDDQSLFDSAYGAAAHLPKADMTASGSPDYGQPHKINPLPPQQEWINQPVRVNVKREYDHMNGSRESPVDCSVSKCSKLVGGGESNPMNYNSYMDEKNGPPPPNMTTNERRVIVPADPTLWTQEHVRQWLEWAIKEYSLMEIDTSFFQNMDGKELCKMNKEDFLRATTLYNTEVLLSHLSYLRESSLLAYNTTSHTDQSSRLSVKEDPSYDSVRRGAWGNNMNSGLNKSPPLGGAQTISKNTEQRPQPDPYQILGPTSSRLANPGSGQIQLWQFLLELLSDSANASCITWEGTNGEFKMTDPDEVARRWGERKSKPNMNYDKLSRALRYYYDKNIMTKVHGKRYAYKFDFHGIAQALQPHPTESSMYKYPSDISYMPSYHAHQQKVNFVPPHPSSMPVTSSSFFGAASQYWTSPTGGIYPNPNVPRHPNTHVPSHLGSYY
Method in brief: (§1)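 Human transcription factors fused to GST were expressed in yeast, captured on glutathione beads, given DNA barcodes and pooled with a GST-only negative control. Pools were incubated with 200 nmole of a 16-mer random double-stranded DNA library in Tris/NaCl/DTT/glycerol buffer at room temperature for 30 min. They were then washed, crosslinked with 0.1% formaldehyde, proximity-ligated (BsaI/T4 ligase, 1 h, 37 °C), PCR-amplified and sequenced on an Illumina NextSeq500. Binding signal is each 6-mer's read frequency for a factor divided by its frequency for the GST control.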

ELF1 = ELF1 (Homo sapiens, UniProt P32519 1-619)
Method in brief: as §1

EHF = molecular target: T2, EHF (Homo sapiens, UniProt Q9NZC4 1-300)
T2 sequence: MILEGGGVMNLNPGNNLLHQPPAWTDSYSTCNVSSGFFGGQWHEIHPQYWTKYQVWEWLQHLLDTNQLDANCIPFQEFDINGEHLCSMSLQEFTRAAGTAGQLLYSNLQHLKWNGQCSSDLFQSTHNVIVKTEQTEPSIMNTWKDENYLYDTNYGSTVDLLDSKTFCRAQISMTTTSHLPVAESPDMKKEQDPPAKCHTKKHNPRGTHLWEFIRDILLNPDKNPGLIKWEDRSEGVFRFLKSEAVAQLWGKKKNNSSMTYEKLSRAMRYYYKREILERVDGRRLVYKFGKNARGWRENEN
Method in brief: as §1

ELK3 = molecular target: T3, ELK3 (Homo sapiens, UniProt P41970 1-407)
T3 sequence: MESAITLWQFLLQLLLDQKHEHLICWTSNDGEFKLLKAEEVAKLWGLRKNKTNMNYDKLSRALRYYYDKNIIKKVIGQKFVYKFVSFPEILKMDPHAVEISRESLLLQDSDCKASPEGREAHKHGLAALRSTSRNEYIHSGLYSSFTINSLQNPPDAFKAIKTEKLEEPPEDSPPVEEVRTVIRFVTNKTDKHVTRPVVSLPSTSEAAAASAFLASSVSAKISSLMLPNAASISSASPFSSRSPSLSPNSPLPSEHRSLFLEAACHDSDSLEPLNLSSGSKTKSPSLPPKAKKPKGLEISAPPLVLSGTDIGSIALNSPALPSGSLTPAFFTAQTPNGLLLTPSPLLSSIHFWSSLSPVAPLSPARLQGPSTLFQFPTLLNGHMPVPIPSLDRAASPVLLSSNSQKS
Method in brief: as §1

SPIC = molecular target: T4, SPIC (Homo sapiens, UniProt Q8N5J4 1-248)
T4 sequence: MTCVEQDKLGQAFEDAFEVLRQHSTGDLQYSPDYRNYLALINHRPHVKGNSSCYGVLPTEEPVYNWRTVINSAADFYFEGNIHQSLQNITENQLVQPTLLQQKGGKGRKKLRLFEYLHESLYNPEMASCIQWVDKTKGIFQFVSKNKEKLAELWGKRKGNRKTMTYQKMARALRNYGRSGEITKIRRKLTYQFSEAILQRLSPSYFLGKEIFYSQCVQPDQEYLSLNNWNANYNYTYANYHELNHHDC
Method in brief: as §1

ELF4 = ELF4 (Homo sapiens, UniProt Q99607 1-663)
Method in brief: as §1

ELK4 = molecular target: T5, ELK4 (Homo sapiens, UniProt P28324-2 1-405)
T5 sequence: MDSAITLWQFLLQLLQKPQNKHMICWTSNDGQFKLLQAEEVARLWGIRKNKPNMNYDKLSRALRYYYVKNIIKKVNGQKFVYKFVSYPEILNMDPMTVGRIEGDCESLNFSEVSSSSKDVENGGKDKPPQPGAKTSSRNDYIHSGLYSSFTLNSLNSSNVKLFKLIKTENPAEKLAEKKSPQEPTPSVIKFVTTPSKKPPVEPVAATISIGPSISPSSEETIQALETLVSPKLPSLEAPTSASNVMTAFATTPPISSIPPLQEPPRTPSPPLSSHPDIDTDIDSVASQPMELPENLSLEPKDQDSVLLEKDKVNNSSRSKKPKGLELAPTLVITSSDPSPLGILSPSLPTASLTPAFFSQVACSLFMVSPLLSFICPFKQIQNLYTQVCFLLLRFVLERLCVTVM
Method in brief: as §1

ETV2 = molecular target: T6, ETV2 (Homo sapiens, UniProt O00321 1-342)
T6 sequence: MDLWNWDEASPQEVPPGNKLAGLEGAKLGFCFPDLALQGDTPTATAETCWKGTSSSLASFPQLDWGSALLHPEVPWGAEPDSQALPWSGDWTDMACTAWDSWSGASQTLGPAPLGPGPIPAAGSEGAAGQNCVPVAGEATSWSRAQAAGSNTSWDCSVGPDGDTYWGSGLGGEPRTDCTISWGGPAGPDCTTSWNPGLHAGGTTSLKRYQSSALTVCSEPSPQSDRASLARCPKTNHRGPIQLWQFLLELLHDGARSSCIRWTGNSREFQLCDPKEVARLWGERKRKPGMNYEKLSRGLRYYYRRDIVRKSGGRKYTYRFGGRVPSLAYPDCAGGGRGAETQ
Method in brief: as §1

ELF3 = molecular target: T7, ELF3 (Homo sapiens, UniProt P78545 1-371)
T7 sequence: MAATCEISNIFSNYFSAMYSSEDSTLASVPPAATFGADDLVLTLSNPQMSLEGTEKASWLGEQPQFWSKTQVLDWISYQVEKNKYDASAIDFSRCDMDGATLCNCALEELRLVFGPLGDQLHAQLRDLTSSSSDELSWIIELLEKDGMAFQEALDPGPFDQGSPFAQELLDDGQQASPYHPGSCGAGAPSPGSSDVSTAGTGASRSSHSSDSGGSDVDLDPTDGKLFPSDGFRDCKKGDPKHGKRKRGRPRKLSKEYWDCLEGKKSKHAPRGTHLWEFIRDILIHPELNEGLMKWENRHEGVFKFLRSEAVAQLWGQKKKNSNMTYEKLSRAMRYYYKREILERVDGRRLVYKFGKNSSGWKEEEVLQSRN
Method in brief: as §1

ETV1 = ETV1 (Homo sapiens, UniProt P50549 1-477)
Method in brief: as §1

ERF = molecular target: T8, ERF (Homo sapiens, UniProt P50548 1-548)
T8 sequence: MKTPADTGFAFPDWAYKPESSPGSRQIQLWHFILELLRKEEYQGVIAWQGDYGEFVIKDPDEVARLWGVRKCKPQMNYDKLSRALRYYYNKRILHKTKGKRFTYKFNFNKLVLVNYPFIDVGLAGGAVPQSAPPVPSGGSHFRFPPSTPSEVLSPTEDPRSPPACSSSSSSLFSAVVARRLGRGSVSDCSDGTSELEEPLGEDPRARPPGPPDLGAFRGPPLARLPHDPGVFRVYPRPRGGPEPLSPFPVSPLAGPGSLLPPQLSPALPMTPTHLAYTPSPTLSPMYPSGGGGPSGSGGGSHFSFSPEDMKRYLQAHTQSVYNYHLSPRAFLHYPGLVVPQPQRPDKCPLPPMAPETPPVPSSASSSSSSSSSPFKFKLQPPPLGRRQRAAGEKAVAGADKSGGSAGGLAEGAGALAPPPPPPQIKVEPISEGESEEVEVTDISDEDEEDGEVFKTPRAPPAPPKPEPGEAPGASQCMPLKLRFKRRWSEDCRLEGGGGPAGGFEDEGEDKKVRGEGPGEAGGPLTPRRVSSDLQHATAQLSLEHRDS
Method in brief: as §1

ETV3L = molecular target: T9, ETV3L (Homo sapiens, UniProt Q6ZN32 1-361)
T9 sequence: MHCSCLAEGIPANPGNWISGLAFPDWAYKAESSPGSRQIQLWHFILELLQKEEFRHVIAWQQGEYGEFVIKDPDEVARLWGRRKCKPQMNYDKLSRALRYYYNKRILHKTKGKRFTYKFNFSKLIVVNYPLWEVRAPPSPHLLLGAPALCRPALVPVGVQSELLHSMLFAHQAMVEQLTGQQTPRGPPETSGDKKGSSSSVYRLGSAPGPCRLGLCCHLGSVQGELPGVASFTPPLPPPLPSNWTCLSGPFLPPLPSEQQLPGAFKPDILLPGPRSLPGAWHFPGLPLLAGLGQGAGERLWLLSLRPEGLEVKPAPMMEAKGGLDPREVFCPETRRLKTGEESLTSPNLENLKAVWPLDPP
Method in brief: as §1

ETS2 = molecular target: T10, ETS2 (Homo sapiens, UniProt P15036 1-469)
T10 sequence: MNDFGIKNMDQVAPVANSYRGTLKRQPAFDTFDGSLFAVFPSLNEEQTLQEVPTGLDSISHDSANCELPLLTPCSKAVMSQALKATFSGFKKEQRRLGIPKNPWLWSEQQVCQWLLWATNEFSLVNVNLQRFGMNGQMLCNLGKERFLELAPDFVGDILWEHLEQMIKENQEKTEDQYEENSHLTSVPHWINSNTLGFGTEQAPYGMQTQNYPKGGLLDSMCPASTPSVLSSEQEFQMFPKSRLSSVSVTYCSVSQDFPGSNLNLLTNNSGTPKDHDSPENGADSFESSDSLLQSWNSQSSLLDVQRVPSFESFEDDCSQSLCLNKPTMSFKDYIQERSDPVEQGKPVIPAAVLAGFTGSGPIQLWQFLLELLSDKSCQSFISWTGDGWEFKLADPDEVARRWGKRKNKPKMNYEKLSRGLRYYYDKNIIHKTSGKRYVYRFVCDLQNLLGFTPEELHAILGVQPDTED
Method in brief: as §1

ETV7 = molecular target: T11, ETV7 (Homo sapiens, UniProt Q9Y603 1-341)
T11 sequence: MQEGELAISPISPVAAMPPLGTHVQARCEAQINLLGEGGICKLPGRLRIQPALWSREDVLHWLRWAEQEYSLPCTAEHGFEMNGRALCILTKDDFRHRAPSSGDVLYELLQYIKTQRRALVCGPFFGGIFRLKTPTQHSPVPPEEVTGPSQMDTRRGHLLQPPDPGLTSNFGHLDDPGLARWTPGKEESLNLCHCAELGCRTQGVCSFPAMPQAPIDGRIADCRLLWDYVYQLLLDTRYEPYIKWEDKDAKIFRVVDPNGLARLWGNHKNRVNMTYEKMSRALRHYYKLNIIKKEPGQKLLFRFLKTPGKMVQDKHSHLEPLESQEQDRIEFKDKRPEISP
Method in brief: as §1

ETV3 = molecular target: T12, ETV3 (Homo sapiens, UniProt P41162-2 1-143)
T12 sequence: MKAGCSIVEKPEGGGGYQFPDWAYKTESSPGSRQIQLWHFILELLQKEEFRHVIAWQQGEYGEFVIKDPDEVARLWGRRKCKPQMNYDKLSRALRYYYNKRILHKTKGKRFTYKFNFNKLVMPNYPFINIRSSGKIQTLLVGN
Method in brief: as §1

ETV6 = ETV6 (Homo sapiens, UniProt P41212 1-452)
Method in brief: as §1

Sequence of ELF1 (P32519 whole entry): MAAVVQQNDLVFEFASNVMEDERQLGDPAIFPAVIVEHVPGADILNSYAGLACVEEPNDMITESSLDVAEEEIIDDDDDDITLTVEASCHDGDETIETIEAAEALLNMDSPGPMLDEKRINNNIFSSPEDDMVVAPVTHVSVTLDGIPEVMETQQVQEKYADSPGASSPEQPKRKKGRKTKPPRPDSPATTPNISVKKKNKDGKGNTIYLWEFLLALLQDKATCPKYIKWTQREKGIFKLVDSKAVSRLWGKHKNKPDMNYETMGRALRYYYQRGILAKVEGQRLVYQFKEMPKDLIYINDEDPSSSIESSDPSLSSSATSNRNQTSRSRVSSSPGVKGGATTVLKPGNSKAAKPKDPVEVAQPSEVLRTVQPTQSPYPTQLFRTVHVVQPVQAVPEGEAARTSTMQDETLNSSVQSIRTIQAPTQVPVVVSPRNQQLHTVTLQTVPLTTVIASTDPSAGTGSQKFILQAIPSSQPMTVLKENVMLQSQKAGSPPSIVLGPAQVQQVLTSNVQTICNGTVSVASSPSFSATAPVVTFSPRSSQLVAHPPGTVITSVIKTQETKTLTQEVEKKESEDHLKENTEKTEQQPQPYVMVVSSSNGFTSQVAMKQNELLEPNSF
Sequence of ELF4 (Q99607 whole entry): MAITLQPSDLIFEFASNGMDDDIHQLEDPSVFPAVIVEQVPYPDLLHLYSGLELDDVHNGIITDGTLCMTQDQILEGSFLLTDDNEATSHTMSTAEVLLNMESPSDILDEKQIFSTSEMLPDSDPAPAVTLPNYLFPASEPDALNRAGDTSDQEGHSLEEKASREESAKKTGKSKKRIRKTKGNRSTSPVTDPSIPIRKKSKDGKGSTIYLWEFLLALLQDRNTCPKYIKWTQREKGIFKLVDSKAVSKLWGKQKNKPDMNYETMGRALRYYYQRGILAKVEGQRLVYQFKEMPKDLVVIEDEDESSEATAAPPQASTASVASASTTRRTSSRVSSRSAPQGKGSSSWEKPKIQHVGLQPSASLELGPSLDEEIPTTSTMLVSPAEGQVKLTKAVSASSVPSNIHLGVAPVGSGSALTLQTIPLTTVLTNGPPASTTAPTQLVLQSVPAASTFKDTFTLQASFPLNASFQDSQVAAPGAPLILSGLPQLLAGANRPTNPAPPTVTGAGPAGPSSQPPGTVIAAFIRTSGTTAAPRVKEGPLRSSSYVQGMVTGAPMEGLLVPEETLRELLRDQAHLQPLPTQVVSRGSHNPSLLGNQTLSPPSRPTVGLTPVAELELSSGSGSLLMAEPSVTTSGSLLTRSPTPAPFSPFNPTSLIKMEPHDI
Sequence of ETV6 (P41212 whole entry): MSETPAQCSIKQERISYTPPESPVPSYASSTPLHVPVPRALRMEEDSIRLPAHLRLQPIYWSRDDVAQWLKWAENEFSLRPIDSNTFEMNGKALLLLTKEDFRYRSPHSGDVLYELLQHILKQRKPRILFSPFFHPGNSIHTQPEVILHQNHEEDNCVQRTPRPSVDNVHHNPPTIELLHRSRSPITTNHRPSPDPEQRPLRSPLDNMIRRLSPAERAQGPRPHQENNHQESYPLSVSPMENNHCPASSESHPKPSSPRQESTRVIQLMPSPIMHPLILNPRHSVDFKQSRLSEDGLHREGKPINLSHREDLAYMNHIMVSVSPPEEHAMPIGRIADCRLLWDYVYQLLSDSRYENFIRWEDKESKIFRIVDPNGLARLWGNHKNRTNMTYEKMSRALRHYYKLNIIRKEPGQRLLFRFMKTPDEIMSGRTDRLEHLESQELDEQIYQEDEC
Sequence of ETV1 (P50549 whole entry): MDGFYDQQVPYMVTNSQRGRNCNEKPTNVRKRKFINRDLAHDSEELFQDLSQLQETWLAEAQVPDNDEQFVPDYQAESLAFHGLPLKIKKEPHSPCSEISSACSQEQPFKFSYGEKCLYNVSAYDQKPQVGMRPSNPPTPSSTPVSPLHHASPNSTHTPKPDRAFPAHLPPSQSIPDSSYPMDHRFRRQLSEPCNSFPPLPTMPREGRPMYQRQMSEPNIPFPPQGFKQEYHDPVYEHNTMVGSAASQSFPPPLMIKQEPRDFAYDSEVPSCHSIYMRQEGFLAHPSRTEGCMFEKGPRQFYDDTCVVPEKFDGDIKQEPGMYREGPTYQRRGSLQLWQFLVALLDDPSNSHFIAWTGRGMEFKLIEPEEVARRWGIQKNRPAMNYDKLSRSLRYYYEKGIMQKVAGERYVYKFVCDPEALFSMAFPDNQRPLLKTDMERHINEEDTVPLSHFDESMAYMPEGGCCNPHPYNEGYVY

With AGCTAG the binding signal (FLI1) was 1.05 fold enrichment (6-mer frequency, TF over GST control), the binding signal (ELF1) was 1.06 fold enrichment (6-mer frequency, TF over GST control) and the binding signal (EHF) was 1.02 fold enrichment (6-mer frequency, TF over GST control). The binding signal (ELK3) was 1 fold enrichment (6-mer frequency, TF over GST control), the binding signal (SPIC) was 1.08 fold enrichment (6-mer frequency, TF over GST control) and the binding signal (ELF4) was 1.05 fold enrichment (6-mer frequency, TF over GST control). The binding signal (ELK4) was 1.01 fold enrichment (6-mer frequency, TF over GST control), the binding signal (ETV2) was 1.12 fold enrichment (6-mer frequency, TF over GST control) and the binding signal (ELF3) was 1.1 fold enrichment (6-mer frequency, TF over GST control). The binding signal (ETV1) was 1.05 fold enrichment (6-mer frequency, TF over GST control), the binding signal (ERF) was 1.08 fold enrichment (6-mer frequency, TF over GST control) and the binding signal (ETV3L) was 1.11 fold enrichment (6-mer frequency, TF over GST control). The binding signal (ETS2) was 1.07 fold enrichment (6-mer frequency, TF over GST control), the binding signal (ETV7) was 1.17 fold enrichment (6-mer frequency, TF over GST control) and the binding signal (ETV3) was 1.01 fold enrichment (6-mer frequency, TF over GST control). The binding signal (ETV6) was 1.03 fold enrichment (6-mer frequency, TF over GST control).
